Reference: patent US20200172896, “EVOLUTION OF BIOACTIVE SEQUENCE-DEFINED SYNTHETIC POLYMERS USING DNA-TEMPLATED POLYMERIZATION” (President and Fellows of Harvard College, published 2020)

Biological target: PCSK9 (Homo sapiens, UniProt Q8NBP7;Q8NBP7 Q8NBP7:31-152,Q8NBP7:153-692)
Assay: SPR; vs PCSK9-A5; salmon sperm DNA
Conditions: tags: ACROBiosystems PC9-H5223; label: 5' dual biotin-iSp18; ssDNA; as PCSK9-A5 except codon 13 CAC unmodified [codon 13 CAC (nt 55-57) unmodified; other codons as PCSK9-A5 (including phenol at codon 9 TTT nt 43-45, cyclopentyl at codon 14 CTT nt 58-60)]

Sequence of PCSK9 (Q8NBP7 31-152, chain 1 of 2): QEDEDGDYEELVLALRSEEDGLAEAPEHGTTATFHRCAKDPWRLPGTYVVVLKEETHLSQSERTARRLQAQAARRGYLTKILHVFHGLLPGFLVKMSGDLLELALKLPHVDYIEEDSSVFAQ
Sequence of PCSK9 (Q8NBP7 153-692, chain 2 of 2): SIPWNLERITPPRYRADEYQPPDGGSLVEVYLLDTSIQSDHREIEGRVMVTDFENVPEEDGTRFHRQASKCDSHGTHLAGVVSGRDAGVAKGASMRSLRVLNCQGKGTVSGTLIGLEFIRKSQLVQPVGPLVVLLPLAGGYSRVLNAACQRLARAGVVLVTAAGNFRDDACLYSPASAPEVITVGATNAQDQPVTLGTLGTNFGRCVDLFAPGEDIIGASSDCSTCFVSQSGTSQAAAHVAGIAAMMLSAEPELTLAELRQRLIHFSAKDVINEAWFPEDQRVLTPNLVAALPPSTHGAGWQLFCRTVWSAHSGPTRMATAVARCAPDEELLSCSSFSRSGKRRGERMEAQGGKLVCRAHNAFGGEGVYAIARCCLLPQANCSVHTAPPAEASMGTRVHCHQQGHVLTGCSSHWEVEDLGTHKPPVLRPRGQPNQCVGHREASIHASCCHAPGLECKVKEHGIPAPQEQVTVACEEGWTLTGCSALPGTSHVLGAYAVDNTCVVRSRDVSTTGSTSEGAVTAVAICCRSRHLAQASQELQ

## CGAATCAGATTGGACCAGCCACGTTACTGATTCTTCTACCGTTTTTGCCCCCGGCACCTTCTGGAGTCCAGATGTAGGTAG
  binding signal: ~2 fold reduction in affinity
